Data as given in publication PMC7862700, “An all-to-all approach to the identification of sequence-specific readers for epigenetic DNA modifications on cytosine”.

Key:
Assay in all cases: DAPPL (digital affinity profiling via proximity ligation, sequencing); 10 mM Tris-HCl pH 7.5, 50 mM NaCl, 1 mM DTT, 4% glycerol, room temperature, 30 min; GST-TFs on glutathione beads, 16-mer random dsDNA library, 0.1% formaldehyde crosslink after washing; high values mean tight binding
Conditions in all cases: protein: recombinant; tags: N-terminal GST; dsDNA, one strand shown
ERF = target: T1, ERF (Homo sapiens, UniProt P50548 1-548)
T1 sequence: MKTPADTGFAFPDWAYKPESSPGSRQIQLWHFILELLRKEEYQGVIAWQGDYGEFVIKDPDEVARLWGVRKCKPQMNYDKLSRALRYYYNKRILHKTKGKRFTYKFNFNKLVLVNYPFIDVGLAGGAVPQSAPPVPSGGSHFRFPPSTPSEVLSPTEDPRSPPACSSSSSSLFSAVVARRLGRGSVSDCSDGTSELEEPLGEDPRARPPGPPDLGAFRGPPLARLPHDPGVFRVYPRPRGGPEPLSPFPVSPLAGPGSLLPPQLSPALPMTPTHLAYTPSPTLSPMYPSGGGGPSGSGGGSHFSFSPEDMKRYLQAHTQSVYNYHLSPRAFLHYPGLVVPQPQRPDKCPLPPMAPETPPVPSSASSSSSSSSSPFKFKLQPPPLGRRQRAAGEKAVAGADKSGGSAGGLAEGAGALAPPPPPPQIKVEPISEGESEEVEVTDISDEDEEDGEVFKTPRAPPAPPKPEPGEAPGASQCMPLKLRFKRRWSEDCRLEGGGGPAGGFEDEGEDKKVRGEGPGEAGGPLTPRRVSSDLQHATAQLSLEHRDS
Summary of the method: (§1)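 Yeast served to express human transcription factors as GST fusions, which were then captured on glutathione beads and labelled with DNA barcodes. Pooled with a tag-only sample, they were incubated with 200 nmole of a 16-mer random double-stranded DNA library for 30 min at room temperature in Tris/NaCl/DTT/glycerol buffer, washed, crosslinked with 0.1% formaldehyde, ligated by proximity, amplified by PCR and sequenced. Dividing each hexamer's read frequency for a factor by its frequency for the tag-only sample gives the binding signal.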

ETV3L = target: T2, ETV3L (Homo sapiens, UniProt Q6ZN32 1-361)
T2 sequence: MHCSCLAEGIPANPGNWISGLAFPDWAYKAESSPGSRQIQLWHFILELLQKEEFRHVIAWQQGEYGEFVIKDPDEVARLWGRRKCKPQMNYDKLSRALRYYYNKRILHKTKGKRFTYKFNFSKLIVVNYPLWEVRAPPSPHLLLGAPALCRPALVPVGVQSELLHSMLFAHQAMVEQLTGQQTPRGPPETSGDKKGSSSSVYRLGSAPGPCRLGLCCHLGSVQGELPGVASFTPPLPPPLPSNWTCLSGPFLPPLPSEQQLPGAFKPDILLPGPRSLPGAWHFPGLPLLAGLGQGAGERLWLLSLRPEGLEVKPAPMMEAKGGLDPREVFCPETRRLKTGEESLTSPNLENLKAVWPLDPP
Summary of the method: as §1

ETS2 = target: T3, ETS2 (Homo sapiens, UniProt P15036 1-469)
T3 sequence: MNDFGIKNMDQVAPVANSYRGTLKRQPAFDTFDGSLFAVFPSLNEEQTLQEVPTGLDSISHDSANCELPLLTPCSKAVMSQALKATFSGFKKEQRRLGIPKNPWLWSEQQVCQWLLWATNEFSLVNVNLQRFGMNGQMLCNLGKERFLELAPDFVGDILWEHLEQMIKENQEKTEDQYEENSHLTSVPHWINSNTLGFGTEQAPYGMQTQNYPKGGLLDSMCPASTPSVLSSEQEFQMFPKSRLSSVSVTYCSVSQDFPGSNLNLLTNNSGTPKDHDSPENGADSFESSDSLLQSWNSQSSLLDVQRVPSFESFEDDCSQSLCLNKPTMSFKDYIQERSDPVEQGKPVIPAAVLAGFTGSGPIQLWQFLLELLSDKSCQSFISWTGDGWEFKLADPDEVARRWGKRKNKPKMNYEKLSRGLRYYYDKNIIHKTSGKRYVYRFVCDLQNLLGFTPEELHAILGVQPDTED
Summary of the method: as §1

SPDEF = target: T4, SPDEF (Homo sapiens, UniProt O95238 1-335)
T4 sequence: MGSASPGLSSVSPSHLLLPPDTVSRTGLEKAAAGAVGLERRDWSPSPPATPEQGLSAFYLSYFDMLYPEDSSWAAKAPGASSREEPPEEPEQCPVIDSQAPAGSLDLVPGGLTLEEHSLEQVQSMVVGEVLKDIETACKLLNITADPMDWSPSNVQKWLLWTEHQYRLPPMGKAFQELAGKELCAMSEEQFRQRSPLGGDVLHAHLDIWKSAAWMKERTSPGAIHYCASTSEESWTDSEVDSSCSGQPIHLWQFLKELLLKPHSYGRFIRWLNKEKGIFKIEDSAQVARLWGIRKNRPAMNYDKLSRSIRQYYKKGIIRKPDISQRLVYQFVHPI
Summary of the method: as §1

ETV7 = target: T5, ETV7 (Homo sapiens, UniProt Q9Y603 1-341)
T5 sequence: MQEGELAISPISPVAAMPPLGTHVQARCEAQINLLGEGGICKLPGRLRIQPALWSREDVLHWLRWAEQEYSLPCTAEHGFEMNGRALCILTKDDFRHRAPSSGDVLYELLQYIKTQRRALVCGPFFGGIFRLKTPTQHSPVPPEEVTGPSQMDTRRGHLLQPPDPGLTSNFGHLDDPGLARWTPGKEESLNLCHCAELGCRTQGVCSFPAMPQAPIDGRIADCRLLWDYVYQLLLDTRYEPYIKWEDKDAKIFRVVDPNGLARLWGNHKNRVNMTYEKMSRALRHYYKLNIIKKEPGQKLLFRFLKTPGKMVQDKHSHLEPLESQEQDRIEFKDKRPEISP
Summary of the method: as §1

ELF5 = target: T6, ELF5 (Homo sapiens, UniProt Q9UKW6-2 1-255)
T6 sequence: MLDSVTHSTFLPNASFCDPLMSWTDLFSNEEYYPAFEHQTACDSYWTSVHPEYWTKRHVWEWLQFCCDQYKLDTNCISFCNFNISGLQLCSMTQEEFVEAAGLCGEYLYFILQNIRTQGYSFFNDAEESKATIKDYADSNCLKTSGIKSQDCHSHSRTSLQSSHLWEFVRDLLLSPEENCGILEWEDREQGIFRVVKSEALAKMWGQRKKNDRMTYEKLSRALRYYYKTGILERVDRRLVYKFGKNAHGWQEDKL
Summary of the method: as §1

ETV3 = target: T7, ETV3 (Homo sapiens, UniProt P41162-2 1-143)
T7 sequence: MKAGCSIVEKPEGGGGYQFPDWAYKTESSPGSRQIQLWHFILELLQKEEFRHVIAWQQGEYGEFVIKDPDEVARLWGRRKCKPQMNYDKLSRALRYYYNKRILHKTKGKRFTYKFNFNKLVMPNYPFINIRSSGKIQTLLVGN
Summary of the method: as §1

ETV6 = ETV6 (Homo sapiens, UniProt P41212 1-452)
Summary of the method: as §1

ETV6, sequence (P41212 whole entry): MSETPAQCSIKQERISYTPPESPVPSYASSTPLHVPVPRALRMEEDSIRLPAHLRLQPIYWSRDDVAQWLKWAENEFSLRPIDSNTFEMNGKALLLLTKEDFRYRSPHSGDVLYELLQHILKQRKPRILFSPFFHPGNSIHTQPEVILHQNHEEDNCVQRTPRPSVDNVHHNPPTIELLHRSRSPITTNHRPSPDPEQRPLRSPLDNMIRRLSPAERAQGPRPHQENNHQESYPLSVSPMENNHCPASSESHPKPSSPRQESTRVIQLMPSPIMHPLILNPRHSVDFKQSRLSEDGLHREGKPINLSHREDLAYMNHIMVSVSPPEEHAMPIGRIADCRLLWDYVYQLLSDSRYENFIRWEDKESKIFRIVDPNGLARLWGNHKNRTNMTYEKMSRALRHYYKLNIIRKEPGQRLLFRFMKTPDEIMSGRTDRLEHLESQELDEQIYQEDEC

Sequence	binding signal (ERF)	binding signal (ETV3L)	binding signal (ETS2)	binding signal (SPDEF)	binding signal (ETV7)	binding signal (ELF5)	binding signal (ETV3)	binding signal (ETV6)
CGGCTC	1.36 fold enrichment (6-mer frequency, TF over GST control)	1.27 fold enrichment (6-mer frequency, TF over GST control)	1.23 fold enrichment (6-mer frequency, TF over GST control)	1.42 fold enrichment (6-mer frequency, TF over GST control)	1.25 fold enrichment (6-mer frequency, TF over GST control)	1.27 fold enrichment (6-mer frequency, TF over GST control)	1.29 fold enrichment (6-mer frequency, TF over GST control)	1.23 fold enrichment (6-mer frequency, TF over GST control)
CATTCC	1.22 fold enrichment (6-mer frequency, TF over GST control)	1.28 fold enrichment (6-mer frequency, TF over GST control)	1.28 fold enrichment (6-mer frequency, TF over GST control)	1.29 fold enrichment (6-mer frequency, TF over GST control)	1.19 fold enrichment (6-mer frequency, TF over GST control)	1.28 fold enrichment (6-mer frequency, TF over GST control)	1.27 fold enrichment (6-mer frequency, TF over GST control)	1.3 fold enrichment (6-mer frequency, TF over GST control)
AAGGAT	1.12 fold enrichment (6-mer frequency, TF over GST control)	1.21 fold enrichment (6-mer frequency, TF over GST control)	1.14 fold enrichment (6-mer frequency, TF over GST control)	1.37 fold enrichment (6-mer frequency, TF over GST control)	1.05 fold enrichment (6-mer frequency, TF over GST control)	1.43 fold enrichment (6-mer frequency, TF over GST control)	1.24 fold enrichment (6-mer frequency, TF over GST control)	1.21 fold enrichment (6-mer frequency, TF over GST control)
TATAAA	1.25 fold enrichment (6-mer frequency, TF over GST control)	1.15 fold enrichment (6-mer frequency, TF over GST control)	1.27 fold enrichment (6-mer frequency, TF over GST control)	1.21 fold enrichment (6-mer frequency, TF over GST control)	1.12 fold enrichment (6-mer frequency, TF over GST control)	1.24 fold enrichment (6-mer frequency, TF over GST control)	1.24 fold enrichment (6-mer frequency, TF over GST control)	1.21 fold enrichment (6-mer frequency, TF over GST control)
TGCTCG	1.38 fold enrichment (6-mer frequency, TF over GST control)	1.46 fold enrichment (6-mer frequency, TF over GST control)	1.29 fold enrichment (6-mer frequency, TF over GST control)	1.07 fold enrichment (6-mer frequency, TF over GST control)	1.18 fold enrichment (6-mer frequency, TF over GST control)	1.18 fold enrichment (6-mer frequency, TF over GST control)	1.3 fold enrichment (6-mer frequency, TF over GST control)	1.31 fold enrichment (6-mer frequency, TF over GST control)
TTCCAC	1.38 fold enrichment (6-mer frequency, TF over GST control)	1.54 fold enrichment (6-mer frequency, TF over GST control)	1.44 fold enrichment (6-mer frequency, TF over GST control)	1.36 fold enrichment (6-mer frequency, TF over GST control)	1.31 fold enrichment (6-mer frequency, TF over GST control)	1.51 fold enrichment (6-mer frequency, TF over GST control)	1.46 fold enrichment (6-mer frequency, TF over GST control)	1.47 fold enrichment (6-mer frequency, TF over GST control)
TATGCT	1.18 fold enrichment (6-mer frequency, TF over GST control)	1.45 fold enrichment (6-mer frequency, TF over GST control)	1.29 fold enrichment (6-mer frequency, TF over GST control)	1.36 fold enrichment (6-mer frequency, TF over GST control)	1.32 fold enrichment (6-mer frequency, TF over GST control)	1.29 fold enrichment (6-mer frequency, TF over GST control)	1.32 fold enrichment (6-mer frequency, TF over GST control)	1.24 fold enrichment (6-mer frequency, TF over GST control)
AAATCT	1.3 fold enrichment (6-mer frequency, TF over GST control)	1.32 fold enrichment (6-mer frequency, TF over GST control)	1.33 fold enrichment (6-mer frequency, TF over GST control)	1.25 fold enrichment (6-mer frequency, TF over GST control)	1.16 fold enrichment (6-mer frequency, TF over GST control)	1.27 fold enrichment (6-mer frequency, TF over GST control)	1.19 fold enrichment (6-mer frequency, TF over GST control)	1.24 fold enrichment (6-mer frequency, TF over GST control)
CATCCC	1.2 fold enrichment (6-mer frequency, TF over GST control)	1.26 fold enrichment (6-mer frequency, TF over GST control)	1.33 fold enrichment (6-mer frequency, TF over GST control)	1.47 fold enrichment (6-mer frequency, TF over GST control)	1.2 fold enrichment (6-mer frequency, TF over GST control)	1.44 fold enrichment (6-mer frequency, TF over GST control)	1.16 fold enrichment (6-mer frequency, TF over GST control)	1.24 fold enrichment (6-mer frequency, TF over GST control)
TGCGAT	1.24 fold enrichment (6-mer frequency, TF over GST control)	1.27 fold enrichment (6-mer frequency, TF over GST control)	1.14 fold enrichment (6-mer frequency, TF over GST control)	1.15 fold enrichment (6-mer frequency, TF over GST control)	1.23 fold enrichment (6-mer frequency, TF over GST control)	1.11 fold enrichment (6-mer frequency, TF over GST control)	1.23 fold enrichment (6-mer frequency, TF over GST control)	1.16 fold enrichment (6-mer frequency, TF over GST control)
ATCTAT	1.12 fold enrichment (6-mer frequency, TF over GST control)	1.07 fold enrichment (6-mer frequency, TF over GST control)	1.15 fold enrichment (6-mer frequency, TF over GST control)	1.17 fold enrichment (6-mer frequency, TF over GST control)	1.18 fold enrichment (6-mer frequency, TF over GST control)	1.05 fold enrichment (6-mer frequency, TF over GST control)	1.12 fold enrichment (6-mer frequency, TF over GST control)	1.14 fold enrichment (6-mer frequency, TF over GST control)
CACTAA	1.21 fold enrichment (6-mer frequency, TF over GST control)	1.28 fold enrichment (6-mer frequency, TF over GST control)	1.18 fold enrichment (6-mer frequency, TF over GST control)	1.15 fold enrichment (6-mer frequency, TF over GST control)	1.19 fold enrichment (6-mer frequency, TF over GST control)	1.14 fold enrichment (6-mer frequency, TF over GST control)	1.07 fold enrichment (6-mer frequency, TF over GST control)	1.12 fold enrichment (6-mer frequency, TF over GST control)
TTCAAA	1.26 fold enrichment (6-mer frequency, TF over GST control)	1.27 fold enrichment (6-mer frequency, TF over GST control)	1.25 fold enrichment (6-mer frequency, TF over GST control)	1.23 fold enrichment (6-mer frequency, TF over GST control)	1.19 fold enrichment (6-mer frequency, TF over GST control)	1.21 fold enrichment (6-mer frequency, TF over GST control)	1.23 fold enrichment (6-mer frequency, TF over GST control)	1.27 fold enrichment (6-mer frequency, TF over GST control)
ACCTTT	1.52 fold enrichment (6-mer frequency, TF over GST control)	1.41 fold enrichment (6-mer frequency, TF over GST control)	1.48 fold enrichment (6-mer frequency, TF over GST control)	1.34 fold enrichment (6-mer frequency, TF over GST control)	1.36 fold enrichment (6-mer frequency, TF over GST control)	1.45 fold enrichment (6-mer frequency, TF over GST control)	1.42 fold enrichment (6-mer frequency, TF over GST control)	1.48 fold enrichment (6-mer frequency, TF over GST control)
CCGATA	1.13 fold enrichment (6-mer frequency, TF over GST control)	1.05 fold enrichment (6-mer frequency, TF over GST control)	1.16 fold enrichment (6-mer frequency, TF over GST control)	1.05 fold enrichment (6-mer frequency, TF over GST control)	1.06 fold enrichment (6-mer frequency, TF over GST control)	1.1 fold enrichment (6-mer frequency, TF over GST control)	1.14 fold enrichment (6-mer frequency, TF over GST control)	1.12 fold enrichment (6-mer frequency, TF over GST control)
